# Reference: PMC7862700, “An all-to-all approach to the identification of sequence-specific readers for epigenetic DNA modifications on cytosine”
# Tests used:
# Test in all cases: DAPPL (digital affinity profiling via proximity ligation, sequencing); 10 mM Tris-HCl pH 7.5, 50 mM NaCl, 1 mM DTT, 4% glycerol, room temperature, 30 min; GST-TFs on glutathione beads, 16-mer random dsDNA library, 0.1% formaldehyde crosslink after washing; high values mean tight binding
# FLI1 = molecular target: T1, FLI1 (Homo sapiens, UniProt Q01543 1-452); conditions: protein: recombinant; tags: N-terminal GST; dsDNA, one strand shown
# T1 sequence: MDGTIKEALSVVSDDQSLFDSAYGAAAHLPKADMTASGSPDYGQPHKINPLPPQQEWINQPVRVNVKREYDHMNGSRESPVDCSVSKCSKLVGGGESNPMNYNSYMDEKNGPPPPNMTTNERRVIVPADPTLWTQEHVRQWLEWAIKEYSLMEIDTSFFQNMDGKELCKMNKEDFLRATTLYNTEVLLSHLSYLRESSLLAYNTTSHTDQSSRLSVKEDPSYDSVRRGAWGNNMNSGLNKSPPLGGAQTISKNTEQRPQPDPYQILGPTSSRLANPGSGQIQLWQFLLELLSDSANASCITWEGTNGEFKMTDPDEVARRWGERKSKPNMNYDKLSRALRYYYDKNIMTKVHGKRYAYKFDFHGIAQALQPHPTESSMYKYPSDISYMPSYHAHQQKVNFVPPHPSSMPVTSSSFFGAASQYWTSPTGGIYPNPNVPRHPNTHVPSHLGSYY
# Outline: (§1)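 In yeast, human transcription factors were expressed with a GST fusion, then pulled down on glutathione beads and given DNA barcodes. Pooled with a tag-only sample, they were exposed to 200 nmole of a 16-mer random double-stranded DNA library (Tris/NaCl/DTT/glycerol buffer, room temperature, 30 min), washed, crosslinked with 0.1% formaldehyde, proximity-ligated using BsaI/T4 ligase for 1 h at 37 °C, PCR-amplified and read on an Illumina NextSeq500. Each hexamer's frequency of reads for a factor, divided by the matching frequency for the tag-only sample, gives the binding signal.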
# ELK1 = molecular target: T2, ELK1 (Homo sapiens, UniProt P19419 1-428); conditions: protein: recombinant; tags: N-terminal GST; dsDNA, one strand shown
# T2 sequence: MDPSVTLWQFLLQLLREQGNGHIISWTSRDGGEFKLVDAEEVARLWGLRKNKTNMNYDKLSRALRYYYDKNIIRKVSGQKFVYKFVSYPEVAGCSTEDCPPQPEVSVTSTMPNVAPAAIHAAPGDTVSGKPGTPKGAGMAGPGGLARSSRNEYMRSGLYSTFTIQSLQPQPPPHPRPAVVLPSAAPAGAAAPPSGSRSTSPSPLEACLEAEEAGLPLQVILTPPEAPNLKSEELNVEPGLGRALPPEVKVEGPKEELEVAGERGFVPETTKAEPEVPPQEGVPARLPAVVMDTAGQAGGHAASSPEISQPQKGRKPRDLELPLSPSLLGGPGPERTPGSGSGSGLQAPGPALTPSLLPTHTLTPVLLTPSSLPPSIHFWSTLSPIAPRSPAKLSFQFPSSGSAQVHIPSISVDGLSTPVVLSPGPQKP
# Outline: as §1
# GABPA = molecular target: T3, GABPA (Homo sapiens, UniProt Q06546 1-454); conditions: protein: recombinant; tags: N-terminal GST; dsDNA, one strand shown
# T3 sequence: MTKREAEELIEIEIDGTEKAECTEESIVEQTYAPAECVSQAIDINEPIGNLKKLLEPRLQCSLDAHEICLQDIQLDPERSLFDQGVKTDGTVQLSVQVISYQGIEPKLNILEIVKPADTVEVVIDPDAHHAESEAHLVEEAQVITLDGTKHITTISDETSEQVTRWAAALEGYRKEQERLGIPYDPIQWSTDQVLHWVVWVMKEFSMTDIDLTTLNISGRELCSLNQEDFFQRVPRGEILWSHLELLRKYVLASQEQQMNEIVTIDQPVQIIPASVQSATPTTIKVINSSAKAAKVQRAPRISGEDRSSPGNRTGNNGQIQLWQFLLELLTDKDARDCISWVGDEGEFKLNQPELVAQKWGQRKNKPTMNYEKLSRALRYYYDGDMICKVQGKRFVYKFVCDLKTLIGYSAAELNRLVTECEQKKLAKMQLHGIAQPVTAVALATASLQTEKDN
# Outline: as §1
# ERG = molecular target: T4, ERG (Homo sapiens, UniProt P11308 1-479); conditions: protein: recombinant; tags: N-terminal GST; dsDNA, one strand shown
# T4 sequence: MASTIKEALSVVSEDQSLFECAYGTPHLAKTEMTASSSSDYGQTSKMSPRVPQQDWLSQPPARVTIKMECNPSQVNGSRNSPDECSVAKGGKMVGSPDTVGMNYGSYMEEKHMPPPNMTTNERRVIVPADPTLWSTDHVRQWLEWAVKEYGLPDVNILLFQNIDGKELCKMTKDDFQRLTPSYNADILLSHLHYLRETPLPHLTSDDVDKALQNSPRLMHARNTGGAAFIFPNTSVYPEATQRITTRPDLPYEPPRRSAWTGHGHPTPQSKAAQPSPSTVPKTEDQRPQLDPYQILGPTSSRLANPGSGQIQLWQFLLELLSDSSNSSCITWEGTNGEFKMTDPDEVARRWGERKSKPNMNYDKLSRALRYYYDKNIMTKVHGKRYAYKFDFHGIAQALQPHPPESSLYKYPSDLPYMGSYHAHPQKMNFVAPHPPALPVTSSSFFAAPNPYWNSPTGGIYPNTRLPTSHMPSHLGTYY
# Outline: as §1
# ELF1 = ELF1 (Homo sapiens, UniProt P32519 1-619); conditions: protein: recombinant; tags: N-terminal GST; dsDNA, one strand shown
# Outline: as §1
# EHF = molecular target: T5, EHF (Homo sapiens, UniProt Q9NZC4 1-300); conditions: protein: recombinant; tags: N-terminal GST; dsDNA, one strand shown
# T5 sequence: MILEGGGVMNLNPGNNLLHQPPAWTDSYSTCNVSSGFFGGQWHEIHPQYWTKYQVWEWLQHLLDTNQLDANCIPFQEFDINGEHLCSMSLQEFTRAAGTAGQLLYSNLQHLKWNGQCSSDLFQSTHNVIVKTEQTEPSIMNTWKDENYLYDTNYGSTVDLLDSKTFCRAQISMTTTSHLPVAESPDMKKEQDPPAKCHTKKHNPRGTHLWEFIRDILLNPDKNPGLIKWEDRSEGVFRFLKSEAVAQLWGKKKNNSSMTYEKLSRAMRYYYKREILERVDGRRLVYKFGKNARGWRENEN
# Outline: as §1
# SPI1 = SPI1 (Homo sapiens, UniProt P17947 1-270); conditions: protein: recombinant; tags: N-terminal GST; dsDNA, one strand shown
# Outline: as §1
# SPIB = SPIB (Homo sapiens, UniProt Q01892 1-262); conditions: protein: recombinant; tags: N-terminal GST; dsDNA, one strand shown
# Outline: as §1
# ELK3 = molecular target: T6, ELK3 (Homo sapiens, UniProt P41970 1-407); conditions: protein: recombinant; tags: N-terminal GST; dsDNA, one strand shown
# T6 sequence: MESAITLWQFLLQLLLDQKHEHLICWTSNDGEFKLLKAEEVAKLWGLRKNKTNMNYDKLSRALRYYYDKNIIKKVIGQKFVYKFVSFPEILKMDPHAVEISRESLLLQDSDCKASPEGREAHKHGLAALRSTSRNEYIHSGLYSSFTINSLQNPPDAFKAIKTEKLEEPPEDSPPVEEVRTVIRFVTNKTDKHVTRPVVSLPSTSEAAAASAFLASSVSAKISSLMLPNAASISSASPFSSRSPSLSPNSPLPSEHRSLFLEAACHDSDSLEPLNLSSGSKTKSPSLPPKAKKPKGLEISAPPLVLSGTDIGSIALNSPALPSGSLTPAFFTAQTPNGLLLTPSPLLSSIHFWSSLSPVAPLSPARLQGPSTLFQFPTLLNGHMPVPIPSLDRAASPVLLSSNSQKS
# Outline: as §1
# FEV = molecular target: T7, FEV (Homo sapiens, UniProt Q99581 1-238); conditions: protein: recombinant; tags: N-terminal GST; dsDNA, one strand shown
# T7 sequence: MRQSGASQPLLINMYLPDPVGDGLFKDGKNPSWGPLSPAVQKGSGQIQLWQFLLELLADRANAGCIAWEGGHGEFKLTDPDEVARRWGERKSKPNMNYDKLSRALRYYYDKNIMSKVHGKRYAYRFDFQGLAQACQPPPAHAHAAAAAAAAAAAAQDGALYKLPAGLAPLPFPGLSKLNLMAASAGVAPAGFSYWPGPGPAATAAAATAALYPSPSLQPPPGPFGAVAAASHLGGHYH
# Outline: as §1
# ETV5 = ETV5 (Homo sapiens, UniProt P41161 1-510); conditions: protein: recombinant; tags: N-terminal GST; dsDNA, one strand shown
# Outline: as §1
# HSF1 = HSF1 (Homo sapiens, UniProt Q00613 1-529); conditions: protein: recombinant; tags: N-terminal GST; chain copies: 3; dsDNA, one strand shown
# Outline: as §1
# SPIC = molecular target: T8, SPIC (Homo sapiens, UniProt Q8N5J4 1-248); conditions: protein: recombinant; tags: N-terminal GST; dsDNA, one strand shown
# T8 sequence: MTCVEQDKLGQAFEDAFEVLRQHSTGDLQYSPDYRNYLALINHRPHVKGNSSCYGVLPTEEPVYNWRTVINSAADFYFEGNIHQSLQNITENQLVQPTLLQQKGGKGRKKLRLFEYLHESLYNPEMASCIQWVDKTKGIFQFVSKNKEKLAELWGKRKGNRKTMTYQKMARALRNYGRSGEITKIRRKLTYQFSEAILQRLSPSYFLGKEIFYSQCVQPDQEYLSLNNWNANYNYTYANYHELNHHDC
# Outline: as §1
# ELF4 = ELF4 (Homo sapiens, UniProt Q99607 1-663); conditions: protein: recombinant; tags: N-terminal GST; dsDNA, one strand shown
# Outline: as §1
# ELK4 = molecular target: T9, ELK4 (Homo sapiens, UniProt P28324-2 1-405); conditions: protein: recombinant; tags: N-terminal GST; dsDNA, one strand shown
# T9 sequence: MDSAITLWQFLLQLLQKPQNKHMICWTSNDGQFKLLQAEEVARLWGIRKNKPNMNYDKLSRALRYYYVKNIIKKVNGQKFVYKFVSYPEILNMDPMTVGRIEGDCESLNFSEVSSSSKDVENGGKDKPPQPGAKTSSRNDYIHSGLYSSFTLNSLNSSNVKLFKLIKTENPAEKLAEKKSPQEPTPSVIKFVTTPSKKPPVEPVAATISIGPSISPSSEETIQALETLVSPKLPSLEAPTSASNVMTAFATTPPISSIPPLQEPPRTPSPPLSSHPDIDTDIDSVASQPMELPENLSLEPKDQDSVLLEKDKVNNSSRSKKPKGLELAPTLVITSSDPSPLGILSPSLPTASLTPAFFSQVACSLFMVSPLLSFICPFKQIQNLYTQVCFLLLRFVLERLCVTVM
# Outline: as §1
# ETV2 = molecular target: T10, ETV2 (Homo sapiens, UniProt O00321 1-342); conditions: protein: recombinant; tags: N-terminal GST; dsDNA, one strand shown
# T10 sequence: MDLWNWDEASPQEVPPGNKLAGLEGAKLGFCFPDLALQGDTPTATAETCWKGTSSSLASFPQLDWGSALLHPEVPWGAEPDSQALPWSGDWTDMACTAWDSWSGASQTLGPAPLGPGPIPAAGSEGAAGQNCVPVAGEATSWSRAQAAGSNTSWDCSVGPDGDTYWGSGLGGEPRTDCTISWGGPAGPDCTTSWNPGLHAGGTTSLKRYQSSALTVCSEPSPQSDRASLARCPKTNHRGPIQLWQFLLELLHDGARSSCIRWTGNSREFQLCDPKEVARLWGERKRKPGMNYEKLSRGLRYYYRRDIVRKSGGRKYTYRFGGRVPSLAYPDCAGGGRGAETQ
# Outline: as §1
# ELF3 = molecular target: T11, ELF3 (Homo sapiens, UniProt P78545 1-371); conditions: protein: recombinant; tags: N-terminal GST; dsDNA, one strand shown
# T11 sequence: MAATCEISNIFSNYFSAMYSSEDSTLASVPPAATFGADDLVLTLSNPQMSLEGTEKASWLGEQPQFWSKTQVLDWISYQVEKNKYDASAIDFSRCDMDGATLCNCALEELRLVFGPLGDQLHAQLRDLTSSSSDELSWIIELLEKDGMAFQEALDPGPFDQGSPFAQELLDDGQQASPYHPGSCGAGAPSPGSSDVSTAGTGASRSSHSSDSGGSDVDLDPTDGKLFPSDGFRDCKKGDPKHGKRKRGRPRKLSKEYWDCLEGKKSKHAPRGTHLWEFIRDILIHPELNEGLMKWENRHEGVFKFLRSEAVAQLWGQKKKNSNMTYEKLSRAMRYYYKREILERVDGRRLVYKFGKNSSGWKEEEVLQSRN
# Outline: as §1
# CRX = CRX (Homo sapiens, UniProt O43186 1-299); conditions: protein: recombinant; tags: N-terminal GST; dsDNA, one strand shown
# Outline: as §1
# ETV1 = ETV1 (Homo sapiens, UniProt P50549 1-477); conditions: protein: recombinant; tags: N-terminal GST; dsDNA, one strand shown
# Outline: as §1
# Chain of ETV5 (P41161 whole entry): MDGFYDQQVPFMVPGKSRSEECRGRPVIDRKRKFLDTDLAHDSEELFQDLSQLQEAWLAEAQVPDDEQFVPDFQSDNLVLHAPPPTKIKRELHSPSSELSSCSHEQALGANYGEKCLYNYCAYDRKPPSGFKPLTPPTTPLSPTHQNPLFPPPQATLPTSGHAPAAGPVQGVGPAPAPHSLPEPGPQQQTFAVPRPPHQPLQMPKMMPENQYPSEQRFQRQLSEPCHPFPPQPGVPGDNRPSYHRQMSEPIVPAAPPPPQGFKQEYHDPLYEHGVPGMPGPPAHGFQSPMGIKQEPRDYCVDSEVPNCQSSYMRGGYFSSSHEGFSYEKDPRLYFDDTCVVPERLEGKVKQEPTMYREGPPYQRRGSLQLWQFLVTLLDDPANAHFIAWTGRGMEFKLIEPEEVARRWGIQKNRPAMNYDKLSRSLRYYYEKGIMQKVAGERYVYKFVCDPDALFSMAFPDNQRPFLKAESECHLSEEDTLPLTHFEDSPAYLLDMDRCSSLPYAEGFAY
# Chain of ELF1 (P32519 whole entry): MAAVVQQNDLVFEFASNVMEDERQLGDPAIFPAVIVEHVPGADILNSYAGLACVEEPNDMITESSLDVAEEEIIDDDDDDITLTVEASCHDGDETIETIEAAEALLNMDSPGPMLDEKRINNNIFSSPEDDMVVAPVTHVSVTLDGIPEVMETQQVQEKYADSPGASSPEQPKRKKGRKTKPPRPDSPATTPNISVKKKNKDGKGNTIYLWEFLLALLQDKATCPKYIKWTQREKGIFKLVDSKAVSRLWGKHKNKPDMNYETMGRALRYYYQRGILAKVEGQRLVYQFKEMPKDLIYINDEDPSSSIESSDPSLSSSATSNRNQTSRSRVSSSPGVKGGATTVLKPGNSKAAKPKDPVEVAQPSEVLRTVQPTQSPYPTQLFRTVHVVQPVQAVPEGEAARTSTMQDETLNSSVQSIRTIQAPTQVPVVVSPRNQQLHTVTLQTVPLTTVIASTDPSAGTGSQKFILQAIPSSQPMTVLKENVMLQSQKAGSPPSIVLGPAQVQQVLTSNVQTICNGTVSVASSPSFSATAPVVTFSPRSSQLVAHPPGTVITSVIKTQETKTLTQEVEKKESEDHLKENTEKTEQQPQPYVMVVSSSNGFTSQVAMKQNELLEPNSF
# Chain of ELF4 (Q99607 whole entry): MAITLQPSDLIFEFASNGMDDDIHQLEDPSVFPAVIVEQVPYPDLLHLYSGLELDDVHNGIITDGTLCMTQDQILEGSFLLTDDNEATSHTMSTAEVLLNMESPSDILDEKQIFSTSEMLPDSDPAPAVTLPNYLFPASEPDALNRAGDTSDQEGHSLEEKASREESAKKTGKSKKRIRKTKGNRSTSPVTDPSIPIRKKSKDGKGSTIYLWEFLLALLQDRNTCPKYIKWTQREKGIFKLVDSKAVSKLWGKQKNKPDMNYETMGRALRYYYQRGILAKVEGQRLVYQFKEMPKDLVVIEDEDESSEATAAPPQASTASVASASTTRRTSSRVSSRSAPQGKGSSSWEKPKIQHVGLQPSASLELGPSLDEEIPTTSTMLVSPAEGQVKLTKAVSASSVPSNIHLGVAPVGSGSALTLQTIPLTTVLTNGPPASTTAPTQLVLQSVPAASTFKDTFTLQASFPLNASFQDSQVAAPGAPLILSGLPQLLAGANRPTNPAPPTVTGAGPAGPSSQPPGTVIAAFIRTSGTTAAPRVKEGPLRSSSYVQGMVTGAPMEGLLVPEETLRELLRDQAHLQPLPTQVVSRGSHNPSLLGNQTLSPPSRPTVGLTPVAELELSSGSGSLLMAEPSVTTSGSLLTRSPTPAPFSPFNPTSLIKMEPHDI
# Chain of SPIB (Q01892 whole entry): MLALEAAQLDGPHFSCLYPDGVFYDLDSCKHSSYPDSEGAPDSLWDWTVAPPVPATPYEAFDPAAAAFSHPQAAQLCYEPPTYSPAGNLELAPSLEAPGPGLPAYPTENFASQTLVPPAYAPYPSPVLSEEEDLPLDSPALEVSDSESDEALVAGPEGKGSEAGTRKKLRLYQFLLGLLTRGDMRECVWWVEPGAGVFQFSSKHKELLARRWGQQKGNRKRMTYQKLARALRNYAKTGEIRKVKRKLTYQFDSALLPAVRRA
# Chain of ETV1 (P50549 whole entry): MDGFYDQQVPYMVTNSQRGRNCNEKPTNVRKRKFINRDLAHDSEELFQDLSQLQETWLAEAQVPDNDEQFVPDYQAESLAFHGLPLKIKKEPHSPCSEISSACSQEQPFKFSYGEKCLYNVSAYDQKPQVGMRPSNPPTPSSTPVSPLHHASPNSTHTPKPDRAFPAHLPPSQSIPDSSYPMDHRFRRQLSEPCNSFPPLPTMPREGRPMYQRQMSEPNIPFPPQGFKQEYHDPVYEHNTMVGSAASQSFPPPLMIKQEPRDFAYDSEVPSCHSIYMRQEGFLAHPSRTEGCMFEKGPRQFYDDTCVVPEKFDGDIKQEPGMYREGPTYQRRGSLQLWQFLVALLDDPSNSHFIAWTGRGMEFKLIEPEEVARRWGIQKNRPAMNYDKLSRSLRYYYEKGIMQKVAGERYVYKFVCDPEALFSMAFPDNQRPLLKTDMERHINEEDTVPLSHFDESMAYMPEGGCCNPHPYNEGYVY
# Chain of CRX (O43186 whole entry): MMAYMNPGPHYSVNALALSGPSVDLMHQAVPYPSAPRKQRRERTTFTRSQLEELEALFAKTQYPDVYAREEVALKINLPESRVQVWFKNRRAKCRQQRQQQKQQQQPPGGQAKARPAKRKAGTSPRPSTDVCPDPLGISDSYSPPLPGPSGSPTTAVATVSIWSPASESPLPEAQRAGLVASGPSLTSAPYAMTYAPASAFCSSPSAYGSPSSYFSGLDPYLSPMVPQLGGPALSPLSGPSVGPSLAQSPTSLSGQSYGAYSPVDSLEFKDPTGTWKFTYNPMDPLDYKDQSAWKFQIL
# Chain of HSF1 (Q00613 whole entry): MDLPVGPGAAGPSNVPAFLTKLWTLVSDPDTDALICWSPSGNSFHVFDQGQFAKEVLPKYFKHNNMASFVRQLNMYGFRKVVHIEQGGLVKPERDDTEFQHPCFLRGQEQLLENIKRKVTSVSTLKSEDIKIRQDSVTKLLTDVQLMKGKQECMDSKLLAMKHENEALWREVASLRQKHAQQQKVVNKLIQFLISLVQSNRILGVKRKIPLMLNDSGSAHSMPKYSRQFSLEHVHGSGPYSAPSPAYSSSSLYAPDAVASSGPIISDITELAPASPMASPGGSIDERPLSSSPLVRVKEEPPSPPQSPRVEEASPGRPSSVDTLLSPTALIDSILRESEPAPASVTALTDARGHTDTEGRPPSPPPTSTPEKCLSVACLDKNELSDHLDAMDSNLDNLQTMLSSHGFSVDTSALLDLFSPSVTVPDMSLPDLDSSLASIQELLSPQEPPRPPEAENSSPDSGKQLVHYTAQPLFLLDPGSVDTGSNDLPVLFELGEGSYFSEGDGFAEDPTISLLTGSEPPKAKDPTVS
sequence,measurement,setting,value
TTTCAT,binding signal,FLI1,"1.11 fold enrichment (6-mer frequency, TF over GST control)"
same,binding signal,ELK1,"1.09 fold enrichment (6-mer frequency, TF over GST control)"
same,binding signal,GABPA,"1.22 fold enrichment (6-mer frequency, TF over GST control)"
same,binding signal,ERG,"1.15 fold enrichment (6-mer frequency, TF over GST control)"
same,binding signal,ELF1,"1.18 fold enrichment (6-mer frequency, TF over GST control)"
same,binding signal,EHF,"1.17 fold enrichment (6-mer frequency, TF over GST control)"
same,binding signal,SPI1,"1.14 fold enrichment (6-mer frequency, TF over GST control)"
same,binding signal,SPIB,"1.22 fold enrichment (6-mer frequency, TF over GST control)"
same,binding signal,ELK3,"1.15 fold enrichment (6-mer frequency, TF over GST control)"
same,binding signal,FEV,"1.12 fold enrichment (6-mer frequency, TF over GST control)"
same,binding signal,ETV5,"1.09 fold enrichment (6-mer frequency, TF over GST control)"
same,binding signal,HSF1,"1.13 fold enrichment (6-mer frequency, TF over GST control)"
same,binding signal,SPIC,"1.11 fold enrichment (6-mer frequency, TF over GST control)"
same,binding signal,ELF4,"1.2 fold enrichment (6-mer frequency, TF over GST control)"
same,binding signal,ELK4,"1.19 fold enrichment (6-mer frequency, TF over GST control)"
same,binding signal,ETV2,"1.1 fold enrichment (6-mer frequency, TF over GST control)"
same,binding signal,ELF3,"1.11 fold enrichment (6-mer frequency, TF over GST control)"
same,binding signal,CRX,"1.18 fold enrichment (6-mer frequency, TF over GST control)"
same,binding signal,ETV1,"1.16 fold enrichment (6-mer frequency, TF over GST control)"
